Compounds without any hit were thinned out: in the full panel of roughly 83,000, 20% have a hit.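 Growth was measured after 48 h exposure to one concentration of compound in 96-well plates. Values under 10 count as active.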 The source made the active and inactive calls.

Drawing on PubChem BioAssay (NCI), this text covers growth for 34 compounds.

In this experiment the test system is SF-295 CNS. In words: NCI-60 one-dose screen, 48 h (100 = growth as untreated, 0 = no growth, -100 = all killed). Particulars: 10 µM unless noted.
As for `O=C1NC(=O)c2c1c1c3cc(Br)ccc3[nH]c1c1oc3ccc(F)cc3c21`, the growth was -64.3% (active). `C#CCOc1ccc(/C=N/Nc2nc(-c3ccc(F)cc3)cs2)cc1OC`: the growth is 79.2% (inactive). Take `O=C1NC(=O)/C(=C/c2ccccc2OCc2cc3ccccc3nc2Cl)S1`: the growth is 72% (inactive). In the case of `Cc1ccc(NCC(=O)Cn2cc(COc3ccc(C=Nc4cnc5ccccc5c4)cc3)nn2)cc1`, the growth is 107% (inactive). In the case of `C/C(=N\N=C1/C(=O)Nc2ccccc21)c1ccc2c(c1)Nc1ccccc1S2` it was 57.8% (inactive); in that of `C/C(=N\N=C1/C(=O)Nc2ccc(Cl)cc21)c1ccc2c(c1)Nc1ccccc1S2`, -27.4% (active); in that of `CCN(CC)c1ccnc(CNCCSC(c2ccccc2)(c2ccccc2)c2ccc(C)cc2)c1`, -97% (active). In the case of `Cc1cc2c(cc1Cl)C(=O)/C(=C/c1ccccc1)O2`, the growth was 24.9% (inactive). Consider `COc1ccc(C(=O)/C=C/c2ccc(OCc3ccc(F)cc3)c(OC)c2)cc1OC`, for which the growth was 15.6% (inactive). Consider `COc1cc(OC)c2c3nc4cc(C)c(C)cc4nc3n(CCN(C)C)c2c1`, for which the growth was 53.7% (inactive). For the compound `N=C1N=C(SCc2nc3ccccc3[nH]2)NC(=O)/C1=C/c1ccc(Cl)cc1`, the growth is 103% (inactive). In the case of `COc1ccc(C2CC(c3ccc(S(=O)(=O)NCCNc4nc(Nc5ccc(F)cc5)nc(N(C)C)n4)cc3)=Nc3c(N)nc(N)nc3N2)cc1` (centres undefined) it was 94.8% (inactive). Consider `O=C(Cn1nc(-c2ccccc2)ccc1=O)N/N=C/c1ccc(N2CCOCC2)cc1`, for which the growth is 88.8% (inactive). Regarding `CC1(C)CC[C@]2(C(=O)O)CC[C@]3(C)C(=CCC4[C@@]5(C)C[C@@H](O)[C@@H]6OC(c7cccc(Br)c7)OC[C@@]6(C)C5CC[C@]43C)C2C1` (some centres undefined), the growth was 33% (inactive). Regarding `COc1ccc(C(=O)/C=C/c2ccc(OCc3ccccc3)c(OC)c2)cc1OC`, the growth was 25.8% (inactive). On to `O=C(N=Nc1c(O)[nH]c2ccc([N+](=O)[O-])cc12)c1ccc2nc(-c3ccccc3)[nH]c2c1`, for which the growth was 102% (inactive). Consider `C/C(=N\N=C\c1cc([N+](=O)[O-])ccc1Cl)c1ccc2c(c1)Nc1ccccc1S2`, for which the growth was -28% (active).

Turning to `C=C1CCC2C3(C)COC(c4ccc(F)cc4)OC3CCC2(C)C1C/C=C1/C(=O)OCC1O` (centres undefined), the growth was -8.06% (active).

`CCCSc1nc(NCCc2c[nH]c3ccccc23)c(C#N)c(-c2ccc(OC)cc2)n1`: the growth was 29.7% (inactive). Take `N/C(=N\c1nc2ccccc2s1)NC(=O)Nc1ccccc1Br`: the growth is -31.4% (active). For `O=C(Cn1c2c(sc1=O)[C@H]1[C@@H](O)[C@@H](O)[C@H](O)[C@@H]1CS2)N1CCOCC1`, the growth was 105% (inactive). On to `COC(=O)/C=C/c1cccc2c1C(=O)NC(C)(c1cc3ccccc3oc1=O)N2` (centres undefined), for which the growth is 84.9% (inactive).

In the case of `Brc1ccc(-c2n(Cc3ccc4ccccc4c3)c(-c3ccccc3)c(-c3ccccc3)[n+]2Cc2ccc3ccccc3c2)cc1`, the growth was -86.3% (active). For the compound `COc1ccc(NC(=O)Cn2c3c(sc2=O)[C@H]2[C@@H](O)[C@@H](O)[C@H](O)[C@@H]2CS3)cc1`, the growth was 105% (inactive).

`Cc1cc2nc3c4ccccc4n(CCCN(C)C)c3nc2cc1C`: the growth was -30.4% (active). `O=S(=O)(Nc1cccc(-n2cnc3cc(-c4ccc(O)cc4)ccc32)c1)C1CC1`: the growth is 11.9% (inactive). In the case of `CN(C)c1ccnc(CNCCSC2(c3ccc(C(F)(F)F)cc3)c3ccccc3C=Cc3ccccc32)c1` it was -90.6% (active); in that of `CN(C)c1nc(NCCNS(=O)(=O)c2ccc(C3=Nc4c(N)nc(N)nc4NC(c4ccc(C(F)(F)F)cc4)C3)cc2)nc(Nc2ccc(F)cc2)n1` (centres undefined), 20.8% (inactive); in that of `O=C(NN1C(=O)/C(=C/C=C/c2ccc([N+](=O)[O-])o2)SC1=S)c1ccc(Cl)cc1`, -91.9% (active). As to `COCOc1ccc2c(=O)c(C)c(C(=O)N[C@@H](Cc3ccccc3)C(O)C(=O)NCCc3ccc(OC)cc3)oc2c1` (some centres undefined), the growth was 107% (inactive).

In the case of `C#CCOc1cc(N(CC)CC)ccc1C(C(=O)NC(C)(C)C)N(C(=O)C1CCc2cc(F)ccc2O1)c1ccc(Br)cc1` (centres undefined), the growth is 96.4% (inactive). `Cc1cc2nc3c4ccccc4n(CC4=NCCN4)c3nc2cc1C`: the growth was -74.8% (active). As for `Cn1cc(-c2nc(N)nnc2-c2c[nH]c3ccc(F)cc23)c2cccnc21`, the growth is 15.8% (inactive).

On to `COc1ccc(N2N=C(c3ccc4c(c3)OCO4)CC2c2cccc(NC(=O)CCNS(=O)(=O)c3ccc(Cl)cc3)c2)cc1` (centres undefined), for which the growth was 10.7% (inactive).
